For eight compounds, inhibition results are on record in ChEMBL document CHEMBL1961873, “Compounds: GSK PKIS; Assays: Nanosyn kinase panel” (2012).

The target of test [1] is T1, Inhibitor of nuclear factor kappa-B kinase subunit epsilon (Homo sapiens) (UniProt Q14164).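 Also: reported values are averaged percent inhibition figures against human IKKε.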
T1 sequence (whole entry): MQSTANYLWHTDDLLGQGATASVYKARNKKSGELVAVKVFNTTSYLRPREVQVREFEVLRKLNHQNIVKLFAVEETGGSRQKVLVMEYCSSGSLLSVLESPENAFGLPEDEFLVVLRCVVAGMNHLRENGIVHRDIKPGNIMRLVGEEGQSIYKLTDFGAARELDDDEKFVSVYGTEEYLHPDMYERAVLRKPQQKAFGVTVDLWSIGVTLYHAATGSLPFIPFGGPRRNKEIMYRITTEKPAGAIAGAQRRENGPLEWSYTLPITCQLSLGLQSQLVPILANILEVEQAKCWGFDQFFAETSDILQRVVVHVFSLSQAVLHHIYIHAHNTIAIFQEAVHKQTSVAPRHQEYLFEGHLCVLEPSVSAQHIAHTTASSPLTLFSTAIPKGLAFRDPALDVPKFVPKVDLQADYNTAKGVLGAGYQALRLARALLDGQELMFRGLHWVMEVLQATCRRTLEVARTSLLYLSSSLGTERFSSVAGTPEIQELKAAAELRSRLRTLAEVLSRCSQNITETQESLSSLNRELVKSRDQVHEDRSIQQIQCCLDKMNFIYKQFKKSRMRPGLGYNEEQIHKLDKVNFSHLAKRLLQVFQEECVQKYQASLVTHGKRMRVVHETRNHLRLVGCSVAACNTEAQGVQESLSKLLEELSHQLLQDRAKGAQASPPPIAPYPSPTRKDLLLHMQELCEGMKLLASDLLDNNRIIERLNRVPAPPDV
The settings on record: at 1 µM.

Test [2] deals with T2, Serine/threonine-protein kinase Nek1 (Homo sapiens) (UniProt Q96PY6).
T2 sequence (whole entry): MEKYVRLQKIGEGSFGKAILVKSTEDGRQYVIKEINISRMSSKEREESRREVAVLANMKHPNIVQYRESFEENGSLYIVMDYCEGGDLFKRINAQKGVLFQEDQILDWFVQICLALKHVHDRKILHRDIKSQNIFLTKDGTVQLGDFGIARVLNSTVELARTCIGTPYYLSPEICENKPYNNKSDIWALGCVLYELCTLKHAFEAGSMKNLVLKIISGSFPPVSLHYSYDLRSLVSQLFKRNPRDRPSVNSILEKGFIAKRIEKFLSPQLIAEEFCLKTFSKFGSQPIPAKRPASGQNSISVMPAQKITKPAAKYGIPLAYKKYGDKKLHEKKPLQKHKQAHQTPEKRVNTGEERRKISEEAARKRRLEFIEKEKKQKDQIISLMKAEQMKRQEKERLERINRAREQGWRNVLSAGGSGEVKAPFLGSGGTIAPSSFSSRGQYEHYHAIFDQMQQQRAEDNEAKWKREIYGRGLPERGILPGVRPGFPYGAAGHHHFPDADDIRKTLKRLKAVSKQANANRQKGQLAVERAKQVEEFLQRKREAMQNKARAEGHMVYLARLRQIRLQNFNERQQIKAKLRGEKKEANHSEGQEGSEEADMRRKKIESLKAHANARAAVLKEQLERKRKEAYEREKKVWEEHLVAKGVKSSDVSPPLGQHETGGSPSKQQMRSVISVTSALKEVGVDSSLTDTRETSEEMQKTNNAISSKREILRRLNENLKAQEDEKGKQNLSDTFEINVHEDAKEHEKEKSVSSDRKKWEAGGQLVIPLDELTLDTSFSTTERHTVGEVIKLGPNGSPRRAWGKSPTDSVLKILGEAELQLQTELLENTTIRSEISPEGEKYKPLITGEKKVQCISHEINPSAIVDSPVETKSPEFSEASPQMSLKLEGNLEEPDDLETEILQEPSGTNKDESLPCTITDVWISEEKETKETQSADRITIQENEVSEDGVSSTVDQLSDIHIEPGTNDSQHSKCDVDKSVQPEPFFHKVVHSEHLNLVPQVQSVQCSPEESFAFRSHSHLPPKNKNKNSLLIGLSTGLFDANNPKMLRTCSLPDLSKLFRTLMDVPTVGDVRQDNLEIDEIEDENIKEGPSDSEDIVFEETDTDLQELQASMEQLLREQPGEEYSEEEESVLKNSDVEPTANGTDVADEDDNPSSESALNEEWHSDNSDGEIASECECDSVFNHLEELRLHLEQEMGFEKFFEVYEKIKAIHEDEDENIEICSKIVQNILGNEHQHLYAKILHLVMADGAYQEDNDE
The following applies: at 0.1 µM.

Test [3] concerns the target T2, Serine/threonine-protein kinase Nek1 (Homo sapiens). The settings on record: at 1 µM.
Test [4] has as its target T3, Serine/threonine-protein kinase Nek2 (Homo sapiens) (UniProt P51955).
T3 sequence (whole entry): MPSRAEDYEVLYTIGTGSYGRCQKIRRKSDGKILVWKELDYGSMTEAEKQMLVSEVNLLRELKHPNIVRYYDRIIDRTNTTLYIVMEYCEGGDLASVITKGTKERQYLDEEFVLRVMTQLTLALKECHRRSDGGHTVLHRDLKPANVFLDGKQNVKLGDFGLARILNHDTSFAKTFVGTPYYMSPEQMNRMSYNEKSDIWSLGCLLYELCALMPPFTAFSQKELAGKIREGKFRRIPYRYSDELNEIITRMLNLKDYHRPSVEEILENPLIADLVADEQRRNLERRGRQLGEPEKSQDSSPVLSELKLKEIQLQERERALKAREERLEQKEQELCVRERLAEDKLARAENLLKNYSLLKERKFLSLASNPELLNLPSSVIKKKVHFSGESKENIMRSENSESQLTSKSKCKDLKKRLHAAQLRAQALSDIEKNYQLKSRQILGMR
The settings on record: at 0.1 µM.

The target of test [5] is T3, Serine/threonine-protein kinase Nek2 (Homo sapiens). The settings on record: at 1 µM.
Test [6] concerns the target Serine/threonine-protein kinase Nek6 (Homo sapiens) (UniProt Q9HC98). The settings on record: at 0.1 µM.
Test [7] shares this target. The settings on record: at 1 µM.
Test [8] addresses Serine/threonine-protein kinase Nek7 (Homo sapiens) (UniProt Q8TDX7). The settings on record: at 0.1 µM.
For test [9] the target is unchanged. The following applies: at 1 µM.
Test [10] has as its target T4, Serine/threonine-protein kinase Nek9 (Homo sapiens) (UniProt Q8TD19).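 Also: reported value is the mean percent inhibition of NEK9.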
T4 sequence (whole entry): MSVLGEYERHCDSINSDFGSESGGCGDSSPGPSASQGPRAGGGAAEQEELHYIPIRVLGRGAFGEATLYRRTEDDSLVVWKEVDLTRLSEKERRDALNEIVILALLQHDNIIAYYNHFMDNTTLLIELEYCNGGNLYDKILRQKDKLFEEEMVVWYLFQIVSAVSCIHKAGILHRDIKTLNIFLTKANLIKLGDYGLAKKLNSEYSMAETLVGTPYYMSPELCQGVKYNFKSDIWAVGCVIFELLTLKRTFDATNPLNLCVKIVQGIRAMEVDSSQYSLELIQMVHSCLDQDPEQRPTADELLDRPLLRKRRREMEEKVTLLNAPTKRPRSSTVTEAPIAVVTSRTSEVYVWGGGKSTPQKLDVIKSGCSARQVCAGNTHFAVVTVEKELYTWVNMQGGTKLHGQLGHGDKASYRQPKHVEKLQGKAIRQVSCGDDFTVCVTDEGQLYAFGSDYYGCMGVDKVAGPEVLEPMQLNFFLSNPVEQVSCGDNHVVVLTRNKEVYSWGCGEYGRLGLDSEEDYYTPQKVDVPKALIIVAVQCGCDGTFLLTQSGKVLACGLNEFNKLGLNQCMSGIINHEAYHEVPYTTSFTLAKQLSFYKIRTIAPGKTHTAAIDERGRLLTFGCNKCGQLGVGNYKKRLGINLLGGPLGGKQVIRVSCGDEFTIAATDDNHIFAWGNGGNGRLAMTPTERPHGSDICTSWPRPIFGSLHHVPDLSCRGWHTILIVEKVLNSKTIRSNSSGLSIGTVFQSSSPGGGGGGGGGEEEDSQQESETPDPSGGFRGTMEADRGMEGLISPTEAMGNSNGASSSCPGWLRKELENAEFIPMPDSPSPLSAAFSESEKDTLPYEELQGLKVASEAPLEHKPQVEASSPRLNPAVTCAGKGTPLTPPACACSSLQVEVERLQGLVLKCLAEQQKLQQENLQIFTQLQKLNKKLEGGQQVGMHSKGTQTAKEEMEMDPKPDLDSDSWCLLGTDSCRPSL
The following applies: at 0.1 µM.

Sequence of Serine/threonine-protein kinase Nek6 (Homo sapiens) (Q9HC98 whole entry): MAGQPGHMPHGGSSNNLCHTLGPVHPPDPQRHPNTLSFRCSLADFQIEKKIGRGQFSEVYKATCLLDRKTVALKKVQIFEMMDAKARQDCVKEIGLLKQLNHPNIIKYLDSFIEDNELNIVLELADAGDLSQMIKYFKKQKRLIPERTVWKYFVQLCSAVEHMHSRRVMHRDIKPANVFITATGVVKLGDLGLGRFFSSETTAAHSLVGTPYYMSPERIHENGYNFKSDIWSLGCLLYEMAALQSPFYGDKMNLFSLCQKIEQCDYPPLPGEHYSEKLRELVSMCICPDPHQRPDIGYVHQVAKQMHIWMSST
Sequence of Serine/threonine-protein kinase Nek7 (Homo sapiens) (Q8TDX7 whole entry, looked up): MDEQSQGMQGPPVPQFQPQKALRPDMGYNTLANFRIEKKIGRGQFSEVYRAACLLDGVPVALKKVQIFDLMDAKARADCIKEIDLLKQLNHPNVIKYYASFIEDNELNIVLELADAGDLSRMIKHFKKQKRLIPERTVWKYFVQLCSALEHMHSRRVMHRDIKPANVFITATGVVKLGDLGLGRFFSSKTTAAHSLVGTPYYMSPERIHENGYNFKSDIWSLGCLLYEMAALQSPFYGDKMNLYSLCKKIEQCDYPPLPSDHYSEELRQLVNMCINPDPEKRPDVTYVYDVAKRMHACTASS

Broadly, the inhibition is the drop in the measured response relative to a control, in per cent. As for `CS(=O)(=O)CCNCc1ccc(-c2ccc3ncnc(Nc4ccc(OCc5cccc(F)c5)c(C(F)(F)F)c4)c3c2)o1`, the inhibition in [1] is 2.73%; in test [2], 2.28%; in test [3] it was 4.09%; in [4] it was 4.44%; in [5], 3.68%; in [6], 2.48%. Also, the inhibition in test [7] was determined as 3.62%; in test [8], 4.72%; in test [9] it was 4.32%; in test [10], 7.55%.
As for `Fc1cccc(COc2ccc(Nc3ncnc4cc(-c5ccc[nH]5)sc34)cc2Cl)c1`, the inhibition in [1] turned out to be 3.19%; in [2] it was 1.42%; in test [3] it was 4.17%; in test [4], 3.51%; in test [5], 5.24%; in test [6], 1.65%. Also, the inhibition in [7] was determined as 3.84%; in test [8], 5.51%; in [9] it was 2.22%; in test [10] it was 1.71%.
In the case of `CS(=O)(=O)CCNCc1nc(-c2ccc3ncnc(Nc4ccc(F)c(Cl)c4)c3c2)cs1`, the inhibition was 2.88% in test [1]; -0.13% in [2]; 1.85% in test [3]; 2.32% in [4]; 2.06% in test [5]; 3.94% in test [6]. Besides, the inhibition in test [7] is 4.01%; in [8], -1.48%; in [9] it was 1.7%; in [10], 0.58%.
Regarding `NS(=O)(=O)c1cccc(-c2ccc3c(NC(=O)C4CC4)n[nH]c3c2)c1`, the inhibition is -3.2% in test [1]; -0.9% in [2]; -0.76% in test [3]; -1.41% in test [4]; -0.18% in test [5]; -1.88% in [6]. Moreover, the inhibition in [7] was -0.37%; in [8], 1.22%; in test [9], -2.64%; in test [10] it was 4.44%.
With `COc1ccc(-c2coc3ncnc(N)c23)cc1`, the inhibition in [1] came out at 4.6%; in test [2] it was 2.17%; in [3], 2.92%; in test [4], 4.88%; in test [5] it was 4.8%; in [6], 1.43%. The inhibition was found to be 2.31% in test [7], 6.65% in test [8], 4.79% in test [9] and 6.76% in [10].
Regarding `O=C1NC(=O)C(c2ccccc2Cl)=C1Nc1cccc(O)c1`, the inhibition was determined as 5.16% in [1]; 1.26% in [2]; 2.01% in [3]; 3.03% in [4]; 3.05% in test [5]; 1.73% in [6]. Moreover, the inhibition in [7] is -0.89%; in test [8], 4.66%; in [9], 2.35%; in test [10] it was 2.76%.
As for `NC(=O)c1ccc(-c2nc(-c3ccccn3)c(-c3ccc4c(c3)OCO4)[nH]2)cc1`, the inhibition in test [1] was 4.06%; in [2] it was 1.34%; in test [3] it was 3.26%; in test [4], 2.44%; in test [5], 2.69%; in test [6], 2.04%. The inhibition in test [7] was 4.68%; in test [8], 2.26%; in test [9], 1.68%; in [10], 6.53%.
For the compound `CS(=O)(=O)Nc1ccc(N/C=C2\C(=O)Nc3ccccc32)cc1`, the inhibition in test [1] is 7.71%; in test [2] it was -1.43%; in test [3] it was -2.34%; in test [4], -2.87%; in test [5] it was -3.33%; in test [6], -1.58%. The inhibition was -2.98% in test [7], -4.38% in test [8], -3.48% in [9] and -0.57% in test [10].
